High-throughput results deposited in PubChem by several laboratories.
GRIN3A LBD mod = modulates the human NR3A ligand-binding domain | hit rate 2.5% among 340,000 | Tm shift relative to glycine control, % at 25 µM | AID 1259313 | NR3A LBD differential scanning fluorimetry, Tm shift; 0% = protein alone, 100% = glycine-bound protein;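 active means melting temperature shift of at least 10% of the positive control shift, at one fixed dose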
MPTP inh = permeability transition pore inhibition; isolated mouse mitochondria, Ca2+ swelling absorbance, 30 min; inhibition, % at 10 µM; hit rate 1.4% among 360,000; AID 602449;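 active means inhibition of 50% or more, scaled per plate between neutral and stimulator controls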
Beta apoptosis = blocks beta cell apoptosis; INS-1E cytokine-induced death, ATP luminescence, 48 h; percent of positive-control rescue, neutral wells zero; protection from apoptosis, % (concentration not given with the values); hit rate 0.8% among 300,000; AID 435005;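 active means Every replicate reaches about 75%, or at least half do and their mean reaches it too, limit read from the data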;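 further: higher means more ATP so stronger rescue from cytokine killing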
SKKanGAS inh = blocks kanamycin growth of S. pyogenes SKKanGAS strain; BacTiter-Glo, 6 h; inhibition, % at 7.5 µM; hit rate 1.3% among 300,000; AID 1662;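 active means mean replicate score, as percent of positive control median, at least 50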;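 further: strain carries kanamycin resistance gene driven by streptokinase promoter and grows in 40 µg/ml kanamycin; loss of luminescence reflects streptokinase promoter inhibition or plain growth inhibition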
Mdm2-MdmX inh = disrupts the human Mdm2-MdmX interaction; O15151+Q00987; SaOS-2 split-luciferase Mdm2/MdmX complementation, luminescence; inhibition, % at 8 µM; hit rate 3% among 330,000;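 active means inhibition of at least 50% at 8 µM in the primary screen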
CSC inhib = cancer stem cell inhibition; cancer stem cell-like cells viability, luminescence; AID 2717; inhibition, % at 7.5 µM; hit rate 1.1% among 300,000; in the data active means inhibition above about 75%; tested in HMLE shEcad cells
A number is an active result. This is a sample that favours compounds with a hit; in the whole collection about 6.9% have one here.

`CC(C)c1ccc(-n2c(O)c(/C=N/NC(=O)c3ccccc3O)c(=O)[nH]c2=S)cc1` gave GRIN3A LBD mod inactive, MPTP inh inactive, Beta apoptosis inactive, SKKanGAS inh 70, Mdm2-MdmX inh inactive and CSC inhib inactive.
`NC1=NC(=O)N2CC12` (configuration not stated) gave GRIN3A LBD mod inactive and MPTP inh inactive.
Screening CCN1C[C@@]2(COC)C3[C@@H](OC)[C@H]4[C@@H]1[C@@]3(C1C[C@H]3[C@H](OC(=O)c5ccccc5)C1[C@]4(OC(C)=O)C[C@H]3OC)[C@@H](OC)C[C@H]2O (some centres not stated) returned GRIN3A LBD mod inactive, MPTP inh inactive, Beta apoptosis inactive, SKKanGAS inh inactive, Mdm2-MdmX inh inactive and CSC inhib inactive.
For Clc1ccc(C(Cn2ccnc2)OCc2csc3c(Cl)cccc23)c(Cl)c1 (configuration not stated) the results were GRIN3A LBD mod inactive, MPTP inh inactive, Beta apoptosis 86, Mdm2-MdmX inh inactive and CSC inhib 107.
Screening O=c1[nH]c(=O)n(CC2CCCO2)c(O)c1/C=C1\C=Nc2ccccc21 (configuration not stated) returned GRIN3A LBD mod inactive, MPTP inh inactive, Beta apoptosis inactive, SKKanGAS inh inactive, Mdm2-MdmX inh inactive and CSC inhib inactive.
Screening O=c1[nH]c(=O)n(Cc2ccccc2)c(O)c1/C=C1\C=Nc2ccccc21 returned GRIN3A LBD mod 10, MPTP inh inactive, Beta apoptosis inactive, SKKanGAS inh inactive and Mdm2-MdmX inh inactive.
For O=c1[nH]c(=O)n(Cc2ccc(F)cc2)c(O)c1/C=N/Nc1ccccc1 the results were GRIN3A LBD mod inactive, MPTP inh inactive, Beta apoptosis inactive, SKKanGAS inh inactive, Mdm2-MdmX inh inactive and CSC inhib 79.
`CCCCn1c(O)c(/C=N/NC(=O)c2ccncc2)c(=O)[nH]c1=O` gave GRIN3A LBD mod inactive, MPTP inh inactive, Beta apoptosis inactive, SKKanGAS inh inactive, Mdm2-MdmX inh inactive and CSC inhib inactive.
Screening COC1=CC(=O)[C@]2(C=C1OC)OC[C@@H]1Oc3c(ccc4c3C=CC(C)(C)O4)C(=O)[C@@H]12 returned GRIN3A LBD mod inactive, Beta apoptosis 126, Mdm2-MdmX inh inactive and CSC inhib inactive.
Screening Cc1ccc(-n2c(-c3cccs3)nc3ccccc3c2=O)cc1 returned GRIN3A LBD mod inactive, MPTP inh inactive, Beta apoptosis inactive, SKKanGAS inh inactive, Mdm2-MdmX inh inactive and CSC inhib 78.
CC(NCc1ccc(Cl)cc1Cl)C(O)c1ccccc1 (configuration not stated) was read as GRIN3A LBD mod inactive, MPTP inh inactive, Beta apoptosis inactive, SKKanGAS inh inactive, Mdm2-MdmX inh inactive and CSC inhib inactive.
O=c1[nH]c2ccccc2n1C1CCN(C(c2ccccc2OC(F)(F)F)c2nnnn2-c2ccc3c(c2)OCCO3)CC1 (configuration not stated) was read as MPTP inh inactive.
For Cc1nc2ccccc2c(=O)n1/N=C/c1cc(Br)cc(Br)c1O the results were GRIN3A LBD mod inactive, MPTP inh inactive, SKKanGAS inh 99, Mdm2-MdmX inh inactive and CSC inhib inactive.
`O=[N+]([O-])c1ccc(N2CCCCC2)c2ncccc12` gave GRIN3A LBD mod inactive, MPTP inh inactive, Beta apoptosis inactive, SKKanGAS inh inactive, Mdm2-MdmX inh inactive and CSC inhib inactive.
For O=c1[nH]c(=S)n(-c2ccccc2)c(O)c1C=NCCN1CCNCC1 the results were GRIN3A LBD mod inactive, MPTP inh inactive, Beta apoptosis inactive, SKKanGAS inh inactive, Mdm2-MdmX inh inactive and CSC inhib inactive.
`COC(=O)C1=C(N)OC(C)=C(C(C)=O)C12C(=O)N(C)c1ccccc12` (configuration not stated) gave GRIN3A LBD mod inactive, MPTP inh inactive, Beta apoptosis inactive, SKKanGAS inh inactive, Mdm2-MdmX inh inactive and CSC inhib inactive.
`O=C(N/N=C/c1c(O)n(CCc2ccccc2)c(=O)[nH]c1=O)c1ccccc1` gave GRIN3A LBD mod inactive, MPTP inh inactive, Beta apoptosis inactive, SKKanGAS inh 55, Mdm2-MdmX inh inactive and CSC inhib inactive.
Screening CCCCC(=O)N/N=C/c1c(O)n(Cc2ccco2)c(=O)[nH]c1=O returned GRIN3A LBD mod inactive, MPTP inh inactive, Beta apoptosis inactive, SKKanGAS inh inactive, Mdm2-MdmX inh inactive and CSC inhib inactive.
Screening O=P(NC1CCCCC1)(Oc1ccccc1)Oc1ccccc1 returned GRIN3A LBD mod inactive and MPTP inh inactive.
Screening CC1CCC(C(C)C)C(OC(=O)COC(=O)c2ccccc2N)C1 (configuration not stated) returned GRIN3A LBD mod inactive, MPTP inh inactive, Beta apoptosis inactive, SKKanGAS inh 67, Mdm2-MdmX inh inactive and CSC inhib inactive.
For c1ccc2c3c([nH]c2c1)C1(CCNCC1)NCC3 the results were GRIN3A LBD mod inactive, MPTP inh inactive, Beta apoptosis 87, SKKanGAS inh inactive, Mdm2-MdmX inh inactive and CSC inhib inactive.
`O=C(N/N=C/c1c(O)n(C2CCCCC2)c(=S)[nH]c1=O)c1ccccc1` gave GRIN3A LBD mod inactive, MPTP inh inactive, Beta apoptosis inactive, SKKanGAS inh 80, Mdm2-MdmX inh inactive and CSC inhib inactive.
Screening O=c1[nH]c(=O)n(CCC2=CCCCC2)c(O)c1/C=N/Nc1ccccc1 returned GRIN3A LBD mod inactive, MPTP inh inactive, Beta apoptosis inactive, SKKanGAS inh inactive, Mdm2-MdmX inh inactive and CSC inhib 97.
For Cc1ccc(N2C(=O)NC(=O)/C(=C/c3cnn(-c4ccc(C)cc4)c3)C2=O)cc1 the results were GRIN3A LBD mod inactive, MPTP inh inactive, Beta apoptosis 85, SKKanGAS inh inactive, Mdm2-MdmX inh inactive and CSC inhib inactive.
Screening O=C(N/N=C/c1c(O)n(Cc2ccco2)c(=O)[nH]c1=O)c1ccccc1O returned GRIN3A LBD mod inactive, MPTP inh inactive, Beta apoptosis inactive, SKKanGAS inh 68, Mdm2-MdmX inh inactive and CSC inhib inactive.
Screening Clc1cccc(N2CCNCC2)c1Cl returned GRIN3A LBD mod inactive, MPTP inh inactive, SKKanGAS inh inactive, Mdm2-MdmX inh inactive and CSC inhib inactive.
For COC(=O)C1=C(c2ccccc2OCc2ccccc2)C[C@@H]2CC[C@H]1N2C(=O)NCCc1ccc(F)cc1 the results were GRIN3A LBD mod inactive, MPTP inh inactive, Beta apoptosis inactive, Mdm2-MdmX inh inactive and CSC inhib inactive.
`COC(=O)C1=C(N)Oc2c(c(=O)oc3ccccc23)[C@]12C(=O)N(C)c1ccccc12` gave GRIN3A LBD mod 17, MPTP inh inactive, Beta apoptosis inactive, SKKanGAS inh inactive, Mdm2-MdmX inh inactive and CSC inhib inactive.
`CCC(=O)[C@@H](C)[C@@H](O)[C@H](C)C[C@@H](C)C1OC(=O)C[C@@]2(O)CC=C(C)C(O2)C(C)=CCCC[C@H](O[C@H]2C[C@@H](OC(N)=O)[C@H](O)[C@@H](C)O2)C=C[C@H](C)C[C@H]1C` (some centres not stated) gave MPTP inh inactive.
